# Measured values as given in PubChem BioAssay.
# Records with an inconclusive call do not appear. For some of these results: Results with a measured potency or affinity are listed apart. Calls of active or inactive are those of the source. Unless noted, how the calls were made is not given here.
# Columns and labels:
# [1] = polyglutamine-triggered caspase-3 activation inhibitors, cell-based (AID 1583); conditions: polyglutamine-induced caspase-3 activation, cell assay; stronger effect = higher value;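 tested at 10 µM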
# [2] = suppressors of polyQ aggregation in yeast, 75Q-TubU reporter (AID 1593); conditions: Yeast 75Q polyglutamine aggregation reporter
# [3] = rescue of polyQ-huntingtin neuronal dysfunction in worms, whole organism, C. elegans mechanosensory neurons, N-terminal huntingtin (AID 1599); conditions: touch response, stronger effect = higher value
# [4] = inhibitors of mitochondrial cytochrome c release, biochemical, purified mitochondria (AID 1603); conditions: stronger effect = lower value;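 further: mouse liver mitochondria challenged with calcium chloride; signal normalized to the plate average as 100%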
# [5] = inhibitors of polyQ protein aggregation (AID 1604); conditions: polyglutamine-induced protein aggregation inhibition assay; stronger effect = higher value; tested at 2.5 µM
# [6] = enhancers of glutamate uptake in motor neurons, MN-1 cell line (AID 1612); conditions: MN-1 motor neuron cells, stronger effect = higher value;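 further: tested at 1 µM final; 0% = mean of DMSO vehicle wells on each plate; positive means more glutamate uptake than control and negative means less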
# [7] = reducers of polyQ inclusions in PC12 cells, cell-based, NGF-treated PC12, GFPQ80 (AID 1614); conditions: PC12 NGF-treated GFP-polyQ80 inclusion reduction;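 further: lower means fewer inclusions and 0 means no inclusions at all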
# [8] = suppressors of polyglutamine aggregation in yeast, 75Q-TubH (AID 1616); conditions: S. cerevisiae 75Q-TubH polyglutamine aggregation suppression; stronger effect = higher value
# [9] = protection against mutant huntingtin cytotoxicity, PC12 cells, LDH release (AID 1610); conditions: PC12 mutant huntingtin toxicity, final LDH at 4 uM, stronger effect = lower value
# [10] = antimalarial activity against Dd2 strain (AID 2302;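 active means growth inhibition above 50% at the single 2 µM test dose, taken to imply half-maximal potency below 2 µM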;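 further: 0% = DMSO untreated growth and 100% = chloroquine plus artemisinin killed control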); conditions: P. falciparum Dd2 in RBCs, LDH growth readout, 72 h; at 2 µM; stronger effect = higher value
# [11] = HepG2 cytotoxicity, primary screen, cytotoxicity control for P. falciparum antimalarial project, cell-based, ATP luminescence (AID 2303;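 active means inhibition above 50%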;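 further: 0% = DMSO wells and 100% = digitonin-killed cells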); conditions: HepG2 viability, 24-48 h, at 10 µM, stronger effect = higher value
# [12] = target: L-lactate dehydrogenase (Plasmodium falciparum (isolate CDC / Honduras)) (UniProt Q27743); assay: PfLDH activity inhibition – cell lysate, 3D7 strain, counter-screen for P. falciparum growth inhibition project (AID 2304);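 further: 0% = vehicle and 100% = reference inhibitor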; conditions: P. falciparum 3D7 crude extract, LDH APAD/NBT absorbance; at 2 µM; stronger effect = higher value
# [13] = inhibition of 3D7 malaria parasite growth – strain 3D7 (AID 2306);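 further: 0% = DMSO wells and 100% = chloroquine plus artemisinin control wells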; conditions: P. falciparum 3D7 erythrocytic growth, LDH absorbance, 72 h; at 2 µM; stronger effect = higher value
# [14] = viability rescue of complex I mutant cybrids, primary screen, cell-based, galactose medium, ATP luminescence (AID 1645843;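 active means z-score of at least 1.8 in each of two replicates, scored against plate mean and spread of sample wells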;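 further: positive z means more ATP and so rescue of galactose-driven cybrid death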); conditions: complex I mutant cybrid cells, 72 h, stronger effect = higher value
# [15] = circadian clock period modulators, cell-based, LOPAC library, luminescence reporter (AID 2774); conditions: circadian reporter cells, at 7 µM, actives lie on both sides;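 further: values are relative to mean of DMSO wells on each plate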
# L-lactate dehydrogenase (Plasmodium falciparum (isolate CDC / Honduras)), sequence (Q27743 whole entry, looked up): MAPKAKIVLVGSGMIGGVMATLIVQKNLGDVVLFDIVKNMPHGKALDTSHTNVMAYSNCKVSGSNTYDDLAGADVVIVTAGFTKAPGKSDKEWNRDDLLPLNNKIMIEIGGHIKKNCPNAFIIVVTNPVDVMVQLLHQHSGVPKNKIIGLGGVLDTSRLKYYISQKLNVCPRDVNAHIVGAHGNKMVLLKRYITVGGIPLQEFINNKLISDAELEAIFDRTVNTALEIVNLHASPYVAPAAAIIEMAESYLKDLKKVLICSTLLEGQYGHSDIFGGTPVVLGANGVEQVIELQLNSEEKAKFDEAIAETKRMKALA
structure (smiles),measurement,setting,value
CC[C@@H]1[C@@H](O)N2C3C[C@H]1C1C(O)[C@]4(C[C@@H]12)c1ccccc1N(C)[C@@H]34 (stereo partly specified),inhibition,[1],7.74%
same,score,[2],0.91
same,rescue above control,[3],-2.66
same,cytochrome c release ratio,[4],0.89
same,inhibition of aggregation,[5],-46.3%
same,glutamate uptake change,[6],-1.35%
same,inclusion score,[7],2
same,aggregation suppression score,[8],1.31
CN1C(=O)CN=C(c2ccccc2F)c2cc([N+](=O)[O-])ccc21,inhibition,[1],9.27%
same,score,[2],0.97
same,rescue above control,[3],-7.57
same,cytochrome c release ratio,[4],0.83
same,inhibition of aggregation,[5],22.4%
same,glutamate uptake change,[6],-1.18%
same,inclusion score,[7],2
same,aggregation suppression score,[8],0.965
CCC(=O)C(CC(C)N(C)C)(c1ccccc1)c1ccccc1 (stereo unspecified),inhibition,[1],-9.47%
same,score,[2],1.06
same,rescue above control,[3],0.15
same,cytochrome c release ratio,[4],0.89
same,inhibition of aggregation,[5],21.1%
same,glutamate uptake change,[6],7.77%
same,inclusion score,[7],2
same,aggregation suppression score,[8],0.899
CCCCCc1cc(O)c2c(c1)OC(C)(C)c1ccc(C)cc1-2,inhibition,[1],29.1%
same,score,[2],-1.59
same,rescue above control,[3],9.18
same,cytochrome c release ratio,[4],1.94
same,inhibition of aggregation,[5],-2.04%
same,normalised LDH release,[9],0.953
same,glutamate uptake change,[6],-26.4%
same,aggregation suppression score,[8],-0.155
CCOC(=O)C1(c2ccccc2)CCN(C)CC1,inhibition,[1],15%
same,score,[2],1.03
same,rescue above control,[3],5.54
same,cytochrome c release ratio,[4],0.93
same,inhibition of aggregation,[5],7.48%
same,glutamate uptake change,[6],5.98%
same,inclusion score,[7],2
same,aggregation suppression score,[8],1.14
C[C@]12CCC3C(CC[C@@H]4C[C@H](O)CC[C@]34C)C1CCC2=O (stereo partly specified),inhibition,[1],61%
same,score,[2],0.81
same,rescue above control,[3],-3.82
same,cytochrome c release ratio,[4],0.77
same,inhibition of aggregation,[5],91.7%
same,glutamate uptake change,[6],-9.61%
same,aggregation suppression score,[8],0.472
CN1C2CC(OC(=O)[C@H](CO)c3ccccc3)C[C@H]1CC2O (stereo partly specified),inhibition,[1],17.4%
same,score,[2],1.3
same,rescue above control,[3],-1.97
same,cytochrome c release ratio,[4],0.75
same,inhibition of aggregation,[5],83.9%
same,glutamate uptake change,[6],4.44%
same,inclusion score,[7],2
same,aggregation suppression score,[8],1.3
Cc1ccc(C[C@H](C)NC[C@H](O)c2cccc(C(F)(F)F)c2)cc1,growth inhibition,[10],54% (active)
same,inhibition,[11],5% (inactive)
same,inhibition,[12],-1% (inactive)
same,growth inhibition,[13],100% (active)
CC(CCCC(C)(C)O)NC(C)Cc1ccccc1F (stereo unspecified),z-score,[14],-0.515 (inactive)
CP(=O)(O)CCCN,period change,[15],-0.005 h (inactive)
